Drawing on PubChem BioAssay (EPA / NIEHS), this text covers outcome and AC50 for 23 compounds.

The target in assay [1] is Estrogen receptor (Homo sapiens) (UniProt P03372). Kind of assay: OT_ER_ERaERa_1440: Odyssey Thera (OT) 24-hour HEK293T Protein-Complementation Assay for Estrogen Receptor-alpha/-alpha Homodimer (AID 2283349).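 Also: hits raise fluorescence above DMSO for agonists and antagonists alike.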 Put shortly: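 Protein-fragment complementation between two human ERα ligand-binding domains (aa 310-547) in stably transfected HEK293T cells was monitored after 24 h treatment, using fluorescence intensity relative to vehicle controls.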

Assay [2] shares this target. The assay is described as follows: OT_ER_ERaERa_0480: Odyssey Thera (OT) 8-hour HEK293T Protein-Complementation Assay for Estrogen Receptor-alpha/-alpha Homodimer (AID 2283351).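 Also: rise in fluorescence from reassembled reporter fragments on ERα LBD homodimer in nucleus or whole cell.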 In outline: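 HEK293T, stable ERα LBD (aa 310-547) PCA homodimer; 8 h compound exposure; fluorescence intensity, laser scanning cytometer; positive fitting direction, DMSO baseline.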
The target of assay [3] is T1, Estrogen receptor (Homo sapiens) + Estrogen receptor beta (Homo sapiens) (UniProt P03372+Q92731). Kind of assay: OT_ER_ERaERb_0480: Odyssey Thera (OT) 8-hour HEK293T Protein-Complementation Assay for Estrogen Receptor-alpha/-beta Heterodimer (AID 2283352). Put shortly: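 Fluorescence intensity readout from a protein-fragment complementation reporter in HEK293T; ER-alpha/ER-beta LBD heterodimer. Dosing 8 h. Gain-of-signal fit relative to DMSO negative control; laser scanning cytometry of whole-well cell population.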

Assay [4] has as its target Androgen Receptor/SRC-1 Co-activator, AR (gene 367) (UniProt P10275). The assay is described as follows: OT_AR_ARSRC1_0960: Odyssey Thera (OT) 16-hour HEK293T Protein-Complementation Assay for Androgen Receptor/SRC-1 Co-activator (AID 2283353).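 Also: actives raise the signal above DMSO so potency reflects increased AR and SRC-1 complex.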 In outline:
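Split-Venus PCA, AR/SRC-1 fusions, stable HEK293T; 16 h compound exposure; imaged at 488 and 635 nm; N/C ratio (488 nm channel), min 400 cells/image; positive-direction fit, DMSO baseline.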

Assay [5] has the same target. Kind of assay: OT_AR_ARSRC1_0480: Odyssey Thera (OT) 8-hour HEK293T Protein-Complementation Assay for Androgen Receptor/SRC-1 Co-activator (AID 2283354).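 Also: hits raise the complementation signal above DMSO so AC50 marks enhancers.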 Put shortly: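 Measures AR/SRC-1 binding by Venus YFP fragment complementation in HEK293T stable lines at 8 h post-dose. Imaging quantifies the 488nm nucleus/cytoplasm ratio in ≥400 cells; DMSO defines baseline.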

In assay [6] the target is Estrogen receptor beta (Homo sapiens) (UniProt Q92731). The assay is described as follows: OT_ER_ERbERb_0480: Odyssey Thera (OT) 8-hour HEK293T Protein-Complementation Assay for Estrogen Receptor-beta/-beta Homodimer (AID 2283357).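 Also: active means signal gain over DMSO baseline.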 Put shortly: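 Cells (HEK293T, stable ER-beta LBD PCA pair) are treated 8 hours, fixed and Draq5-stained; signal is fluorescence intensity increase relative to vehicle, fitted in the gain direction.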

Assay [7] has as its target Retinoic acid receptor alpha (Homo sapiens) (UniProt P10276). The assay is described as follows: NVS_NR_hRAR_Antagonist: NovaScreen (NVS) Nuclear Receptor Binding Assay for human Retinoic Acid Alpha Receptor Antagonism (RAR) (AID 2283358). In outline:
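TR-FRET, cell-free, antagonist format; 2 h incubation after dosing; DMSO = baseline; signal loss fitted; 25 uM duplicate primary, then conc. series.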

The target in assay [8] is human Peroxisome Proliferator-activated Receptor alpha (PPARa), PPARA (gene 5465) (UniProt Q07869). The assay is described as follows: NVS_NR_hPPARa: NovaScreen (NVS) Nuclear Receptor Binding Assay for human Peroxisome Proliferator-activated Receptor alpha (PPARa) (AID 2283359).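 Also: activity means loss of TR-FRET signal versus DMSO baseline.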 Put shortly: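 Chemicals were first screened in duplicate at 25 uM, and active ones were retested across concentration series. Binding was monitored by TR-FRET one hour after dosing, with decreased signal against DMSO counted as activity.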

Assay [9] deals with Retinoic acid receptor alpha (Homo sapiens) (UniProt P10276). Kind of assay: NVS_NR_hRARa_Agonist: NovaScreen (NVS) Nuclear Receptor Binding Assay for human Retinoic Acid Alpha Receptor Agonism (RAR) (AID 2283361). In outline: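 Readout is time-resolved fluorescence resonance energy transfer after a 2 h exposure of cell-free extracted receptor protein. Initial testing used 25 uM in duplicate, with concentration-response follow-up for active chemicals.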

For assay [10], the target named is human Thyroid Receptor Alpha (TRa), THRA (gene 7067) (UniProt P10827). The assay is described as follows: NVS_NR_hTRa_Antagonist: NovaScreen (NVS) Nuclear Receptor Binding Assay for human Thyroid Receptor Alpha Antagonism (TRa) (AID 2283362).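 Also: activity is loss of signal relative to DMSO baseline.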 Put shortly: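 AlphaLISA chemiluminescent immunoassay readout, taken 1 h post-dosing in a cell-free system with extracted protein. Activity was scored as signal loss against DMSO negative control, from duplicate single-concentration (25 uM) testing followed by concentration-response follow-up.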

For assay [11], the target named is rat Mineralocorticoid Receptor (MR), Nr3c2 (gene 25672) (UniProt P22199). The assay is described as follows: NVS_NR_rMR: NovaScreen (NVS) Nuclear Receptor Binding Assay for rat Mineralocorticoid Receptor (MR) (AID 2283355). Put shortly: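 Adrenalectomized rat brain supernatant was dosed with test chemical, then radioligand binding was measured by scintillation counting at 24 h. Initial testing ran in duplicate at 25 uM, followed by concentration series for actives.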

Assay [12] deals with T1, Estrogen receptor (Homo sapiens) + Estrogen receptor beta (Homo sapiens). Kind of assay: OT_ER_ERaERb_1440: Odyssey Thera (OT) 24-hour HEK293T Protein-Complementation Assay for Estrogen Receptor-alpha/-beta Homodimer (AID 2283356).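 Also: heteromer of ER alpha and ER beta binding domains; hits raise reporter fluorescence and both agonists and antagonists give an increase.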 Put shortly: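 Readout: mean fluorescence intensity in nucleus (agonists) or nucleus plus cytoplasm (antagonists), read by laser scanning cytometer after 24 h compound exposure of HEK293T cells carrying ERα/ERβ LBD fragment-complementation constructs; DMSO baseline.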

In another assay the target is PGR (gene 5241) (UniProt P06401). The assay is described as follows: NVS_NR_hPR: NovaScreen (NVS) Nuclear Receptor Binding Assay for human Progestron Receptor (PR) (AID 2283360).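 Also: active means loss of bound radioligand signal versus DMSO baseline.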 In outline:
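Competitive displacement of a labelled radioligand from T47D-derived receptor protein is measured in a cell-free format. Initial testing uses 25 uM in duplicate, with positive and negative controls on every plate.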

Records with an inconclusive call do not appear. Active and inactive are the calls of the source. The calls were made as follows: active = hit-call score of the fitted dose curve at least 0.9, where 1 is the maximum; inconclusive = response in the unintended direction; inactive = score below 0.9.

T1 sequence (P03372 whole entry, looked up, the tested form may be a part): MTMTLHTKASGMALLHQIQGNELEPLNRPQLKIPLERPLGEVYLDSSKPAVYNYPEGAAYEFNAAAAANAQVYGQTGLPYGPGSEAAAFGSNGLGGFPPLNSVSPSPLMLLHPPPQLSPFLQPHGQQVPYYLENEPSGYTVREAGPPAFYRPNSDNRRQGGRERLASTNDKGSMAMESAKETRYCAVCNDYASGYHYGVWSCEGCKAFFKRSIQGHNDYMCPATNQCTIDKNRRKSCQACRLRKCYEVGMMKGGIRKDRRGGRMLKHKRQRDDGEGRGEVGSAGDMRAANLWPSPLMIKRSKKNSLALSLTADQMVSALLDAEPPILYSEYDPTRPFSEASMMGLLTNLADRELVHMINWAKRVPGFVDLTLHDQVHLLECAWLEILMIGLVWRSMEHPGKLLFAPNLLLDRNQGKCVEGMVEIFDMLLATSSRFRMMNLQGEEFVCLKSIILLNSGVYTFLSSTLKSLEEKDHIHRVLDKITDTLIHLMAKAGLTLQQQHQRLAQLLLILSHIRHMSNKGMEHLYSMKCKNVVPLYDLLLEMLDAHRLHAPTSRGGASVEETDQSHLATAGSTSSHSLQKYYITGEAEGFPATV
T1 sequence (Q92731 whole entry, looked up, the tested form may be a part): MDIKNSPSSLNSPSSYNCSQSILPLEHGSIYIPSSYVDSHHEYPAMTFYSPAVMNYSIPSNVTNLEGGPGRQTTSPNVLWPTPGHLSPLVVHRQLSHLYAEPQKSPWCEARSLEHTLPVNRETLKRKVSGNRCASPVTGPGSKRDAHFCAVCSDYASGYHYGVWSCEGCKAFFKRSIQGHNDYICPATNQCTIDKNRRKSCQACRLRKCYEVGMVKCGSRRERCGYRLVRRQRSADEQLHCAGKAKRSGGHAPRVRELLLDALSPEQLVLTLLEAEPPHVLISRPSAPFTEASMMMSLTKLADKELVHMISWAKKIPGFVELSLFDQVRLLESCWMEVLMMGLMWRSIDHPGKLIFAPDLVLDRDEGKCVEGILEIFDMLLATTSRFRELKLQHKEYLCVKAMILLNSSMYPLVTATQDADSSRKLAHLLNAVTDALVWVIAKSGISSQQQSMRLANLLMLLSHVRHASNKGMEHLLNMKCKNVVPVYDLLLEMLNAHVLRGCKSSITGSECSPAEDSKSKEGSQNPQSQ
Chain of Estrogen receptor (Homo sapiens) (P03372 whole entry, looked up, the tested form may be a part): as the sequence (P03372 whole entry, looked up, the tested form may be a part) above
Chain of PGR (gene 5241) (P06401 whole entry, looked up): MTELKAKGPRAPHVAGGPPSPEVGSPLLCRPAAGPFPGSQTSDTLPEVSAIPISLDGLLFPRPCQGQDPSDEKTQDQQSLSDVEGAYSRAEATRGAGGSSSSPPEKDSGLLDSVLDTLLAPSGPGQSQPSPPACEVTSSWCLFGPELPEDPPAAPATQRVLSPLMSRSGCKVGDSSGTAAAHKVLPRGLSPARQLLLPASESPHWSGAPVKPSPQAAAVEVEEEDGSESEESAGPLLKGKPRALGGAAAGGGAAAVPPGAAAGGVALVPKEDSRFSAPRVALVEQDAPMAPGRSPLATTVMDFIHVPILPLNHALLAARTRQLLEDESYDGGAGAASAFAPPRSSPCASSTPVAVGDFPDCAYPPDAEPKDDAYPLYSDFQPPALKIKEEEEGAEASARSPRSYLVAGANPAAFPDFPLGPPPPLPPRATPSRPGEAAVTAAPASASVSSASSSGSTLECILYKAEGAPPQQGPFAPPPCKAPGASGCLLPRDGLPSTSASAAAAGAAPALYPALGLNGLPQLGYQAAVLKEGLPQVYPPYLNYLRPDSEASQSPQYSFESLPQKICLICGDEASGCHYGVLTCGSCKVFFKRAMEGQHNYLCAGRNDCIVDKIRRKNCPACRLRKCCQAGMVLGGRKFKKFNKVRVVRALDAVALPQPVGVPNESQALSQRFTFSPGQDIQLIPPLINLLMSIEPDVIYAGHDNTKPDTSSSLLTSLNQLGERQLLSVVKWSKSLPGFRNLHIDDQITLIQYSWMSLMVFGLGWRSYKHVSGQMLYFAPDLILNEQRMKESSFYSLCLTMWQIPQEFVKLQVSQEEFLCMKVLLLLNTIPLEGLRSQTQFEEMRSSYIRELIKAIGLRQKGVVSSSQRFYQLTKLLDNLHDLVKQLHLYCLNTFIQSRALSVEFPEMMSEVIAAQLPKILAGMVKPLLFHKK
Chain of human Peroxisome Proliferator-activated Receptor alpha (PPARa), PPARA (gene 5465) (Q07869 whole entry, looked up): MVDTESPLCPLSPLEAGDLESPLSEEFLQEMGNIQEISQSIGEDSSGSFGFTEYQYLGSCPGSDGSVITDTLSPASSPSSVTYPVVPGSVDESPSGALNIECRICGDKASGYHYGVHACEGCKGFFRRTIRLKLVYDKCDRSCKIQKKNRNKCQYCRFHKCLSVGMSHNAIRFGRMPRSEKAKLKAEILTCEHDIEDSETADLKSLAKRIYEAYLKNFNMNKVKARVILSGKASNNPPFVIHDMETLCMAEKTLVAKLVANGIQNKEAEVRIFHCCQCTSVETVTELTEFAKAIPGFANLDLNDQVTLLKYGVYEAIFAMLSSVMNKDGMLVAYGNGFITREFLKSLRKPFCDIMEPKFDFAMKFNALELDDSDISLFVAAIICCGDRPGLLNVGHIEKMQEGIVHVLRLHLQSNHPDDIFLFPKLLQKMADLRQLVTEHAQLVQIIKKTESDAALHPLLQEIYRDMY
Chain of Retinoic acid receptor alpha (Homo sapiens) (P10276 whole entry, looked up): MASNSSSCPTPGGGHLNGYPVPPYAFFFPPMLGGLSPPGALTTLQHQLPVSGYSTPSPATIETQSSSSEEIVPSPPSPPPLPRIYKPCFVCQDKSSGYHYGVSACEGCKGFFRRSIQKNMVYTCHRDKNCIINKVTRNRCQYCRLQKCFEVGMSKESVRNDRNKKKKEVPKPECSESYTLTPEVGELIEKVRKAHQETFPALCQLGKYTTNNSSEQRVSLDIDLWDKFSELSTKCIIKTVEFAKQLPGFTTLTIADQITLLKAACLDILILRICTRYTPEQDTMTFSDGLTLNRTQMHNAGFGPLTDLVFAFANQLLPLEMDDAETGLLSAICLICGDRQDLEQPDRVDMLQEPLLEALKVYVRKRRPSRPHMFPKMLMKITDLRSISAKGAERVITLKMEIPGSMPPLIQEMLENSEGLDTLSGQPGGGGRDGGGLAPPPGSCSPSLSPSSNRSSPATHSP
Chain of human Thyroid Receptor Alpha (TRa), THRA (gene 7067) (P10827 whole entry, looked up): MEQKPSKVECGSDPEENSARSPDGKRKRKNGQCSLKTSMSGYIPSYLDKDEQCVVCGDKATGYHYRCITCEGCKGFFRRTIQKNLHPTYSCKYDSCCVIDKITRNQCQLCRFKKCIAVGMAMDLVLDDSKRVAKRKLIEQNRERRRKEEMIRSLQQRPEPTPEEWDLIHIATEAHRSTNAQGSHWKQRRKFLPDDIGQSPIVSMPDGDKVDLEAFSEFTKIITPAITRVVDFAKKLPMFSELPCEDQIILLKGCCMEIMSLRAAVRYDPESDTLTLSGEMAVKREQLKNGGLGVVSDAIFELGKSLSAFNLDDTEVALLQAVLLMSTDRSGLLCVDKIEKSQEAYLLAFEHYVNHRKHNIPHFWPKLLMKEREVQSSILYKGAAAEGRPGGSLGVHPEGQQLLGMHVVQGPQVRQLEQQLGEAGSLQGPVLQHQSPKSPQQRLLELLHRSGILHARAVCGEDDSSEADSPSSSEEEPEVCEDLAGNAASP
Chain of Androgen Receptor/SRC-1 Co-activator, AR (gene 367) (P10275 whole entry, looked up, the tested form may be a part): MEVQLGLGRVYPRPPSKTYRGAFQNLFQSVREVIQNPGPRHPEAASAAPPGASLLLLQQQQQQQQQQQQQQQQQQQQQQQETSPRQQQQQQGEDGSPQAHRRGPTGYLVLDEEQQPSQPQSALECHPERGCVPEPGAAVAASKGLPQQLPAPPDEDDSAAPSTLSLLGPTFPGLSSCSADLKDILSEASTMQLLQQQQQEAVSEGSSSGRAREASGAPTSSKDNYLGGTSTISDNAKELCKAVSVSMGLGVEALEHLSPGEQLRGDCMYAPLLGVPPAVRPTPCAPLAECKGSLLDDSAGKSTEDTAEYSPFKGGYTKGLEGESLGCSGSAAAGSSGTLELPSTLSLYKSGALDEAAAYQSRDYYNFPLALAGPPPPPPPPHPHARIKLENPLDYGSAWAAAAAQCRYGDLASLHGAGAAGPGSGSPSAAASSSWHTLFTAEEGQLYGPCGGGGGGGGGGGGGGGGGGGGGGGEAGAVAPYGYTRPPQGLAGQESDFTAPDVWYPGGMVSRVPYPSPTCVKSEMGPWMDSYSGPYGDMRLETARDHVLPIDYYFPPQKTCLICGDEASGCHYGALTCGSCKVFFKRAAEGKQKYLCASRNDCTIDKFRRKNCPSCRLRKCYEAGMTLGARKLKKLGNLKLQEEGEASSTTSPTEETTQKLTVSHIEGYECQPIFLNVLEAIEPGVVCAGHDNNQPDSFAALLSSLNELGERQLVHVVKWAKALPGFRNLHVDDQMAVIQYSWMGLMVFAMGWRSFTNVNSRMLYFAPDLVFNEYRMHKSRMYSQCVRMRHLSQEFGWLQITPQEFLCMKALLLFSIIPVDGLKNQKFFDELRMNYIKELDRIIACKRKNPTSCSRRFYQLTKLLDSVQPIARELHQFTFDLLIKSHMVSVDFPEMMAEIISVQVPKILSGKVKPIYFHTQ
Chain of Estrogen receptor beta (Homo sapiens) (Q92731 whole entry, looked up, the tested form may be a part): as the sequence (Q92731 whole entry, looked up, the tested form may be a part) above

As for `CC(=O)Oc1ccccc1C(=O)O`, the result in assay [1], in assay [2], in [3], in assay [4], in assay [5] and in assay [6] was inactive.
Regarding `CCCCCCCCCCCCCCCC`, the outcome in assay [1] and in assay [2] was inactive.
On to `CCCCN(CCCC)CCCC`, for which the outcome in [1], in [2], in [3] and in assay [6] was inactive.
As for `O=C(N[C@@H](Cc1ccccc1)[C@@H](O)C(=O)N1C[C@@H](O)[C@@H](O)C1)c1cc2cc(Cl)ccc2[nH]1`, the call in [1], in assay [2], in [3] and in assay [6] was inactive.
Take `COc1ccc(C)cc1N`: the compound was called inactive in assay [1], in assay [2], in assay [4], in assay [5] and in [7].
For the compound `Cc1ccc(N(C)C)cc1`, the compound was called inactive in assay [1], in assay [2], in assay [4] and in [5].
As for `CCCCOC(=O)CCCCCCCCC(=O)OCCCC`, the result in assay [1], in [2], in assay [3], in [6], in [8] and in [9] was inactive. Further, the compound was classed as inactive in [10].
One may read the AC50 as the concentration giving half of the maximal activity seen. As for `O=c1c(O)c(-c2ccc(O)c(O)c2)oc2cc(O)cc(O)c12`, the compound was classed as inactive in [1], in assay [2] and in assay [8]. For the same compound, the AC50 is 13.4 µM (active) in assay [3] and 2.32 µM (active) in [6].
As for `C[C@]12C=CC(=O)C=C1CC[C@@H]1[C@@H]2C(=O)C[C@@]2(C)[C@H]1CC[C@]2(O)C(=O)CO`, the compound was classed as inactive in [1], in [2] and in assay [6]. Moreover, in assay [11], the AC50 is 0.178 µM (active).
For `FC(F)(F)C(F)(F)C(F)(F)C(F)(F)C(F)(F)C(F)(F)CCI`, the call in assay [1], in assay [2] and in [7] was inactive.
Take `c1cc(-c2ccncc2)ccn1`: the compound was classed as inactive (in assay [1]; in assay [2]; in assay [12]; in assay [6]; with PGR (gene 5241)).
For `NCC1(Cc2noc(=O)[nH]2)CCCCC1`, the call in assay [1], in [2], in assay [3] and in [6] was inactive.
As to `C=CCOC(=O)c1ccccc1C(=O)OCC=C`, the compound was called inactive in assay [1] and in [8]. In addition, the AC50 in [2] is 63.1 µM (active).
As for `Clc1cc(Cl)c(Cl)cc1Cl`, the compound was called inactive in assay [1], in [2] and in [6].
With `Nc1ccc(S(=O)(=O)c2ccc(N)cc2)cc1`, the outcome (in assay [1]; in [2]; with PGR (gene 5241)) was inactive.
For the compound `Nc1ccc2c(c1)C(=O)c1ccccc1C2=O`, the compound was classed as inactive in assay [1] and in assay [10].
`NCCO`: the call in [1], in assay [2] and in assay [7] was inactive.
Turning to `O=C(O)CCCCC(=O)O`, the outcome in assay [1], in assay [2], in assay [3] and in assay [6] was inactive.
Take `CCCCCCCCCCO`: the outcome in assay [1], in assay [2], in assay [3], in [6] and in assay [8] was inactive.
In the case of `Cc1ccc2ncccc2c1`, the call in assay [1], in [2], in [7] and in assay [10] was inactive.
Take `CC(CO)OC(C)CO` (centres undefined) (tested in a mixture with another compound): the call in assay [1], in assay [2] and in assay [8] was inactive.
`Cc1cc(NC(=O)C(=O)O)cc(C)c1Oc1ccc(O)c2c1CCC2`: the compound was classed as inactive in assay [1], in [2], in [4], in [5], in [8] and in [10]. Also, the AC50 with PGR (gene 5241) is 7.64 µM (active).
With `Cc1ccccc1Cl`, the outcome in assay [1], in [2], in assay [4] and in [5] was inactive.
